Bioassay records as filed in PubChem BioAssay.
In the library only some 7.5% were active in any assay of this set; here they are far more common.
Rab9 promoter act: activates the Rab9 promoter; actives 2.8% (n = 320,000); Potency, µM (doses to about 9.22 µM), for the others: top-dose activation, negative = inhibition, most hits filed as activators; AID 485297; Huh7 Rab9 promoter-luciferase reporter, luminescence, 24 h; note: % of control where 0% means no effect; nearly all actives have a fitted effect of over 60% in size
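Luciferase signal after 10 min detection reagent at ambient indicates Rab9 promoter upregulation; stably transfected Huh7 cells were treated 24 h with compound in DMSO at 37 °C, 5% CO2.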
KinaseGlo FLuc: counter-screen: inhibitors of Kinase-Glo firefly luciferase; Potency, µM (highest dose often 38.3 µM), for the others: at the highest dose activity change, negative = inhibition, actives largely listed as inhibitors; Kinase-Glo luciferase, ATP luminescence, 8 min; actives 0.28% (n = 200,000); note: % is set by controls: 0 for no effect and ±100 for the full control effect; nearly all actives have a fitted effect of over 60% in size
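Luminescence was the read-out, taken after 8-minute incubation at ambient temperature. Luciferase turned over luciferin with 10 uM ATP in imidazole pH 7.2 buffer containing KCl, MgCl2, Tween 20 and BSA.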
SMN2 splice up: SMN2 splice variant enhancement | HEK293 SMN2-luciferase splicing reporter, luminescence, 30-36 h | Potency, µM (titrated, usually from 46.1 µM), without a hit: at the top dose activity change, positive = activation, usual class: activators | actives 2.8% (n = 210,000) | AID 1458; note: % of control where 0% means no effect; nearly all actives have a fitted effect of over 55% in size
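qHTS luciferase splicing reporter: luminescence rises when SMN2 exon 7 is included in transfected HEK293 cells. Compound exposure lasted 30-36 h at 37C, with 4.5 mM final sodium butyrate as control, followed by a ONE-Glo read.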
NPC1 prom act: activates the NPC1 promoter. actives 2.4% (n = 320,000). Huh7 NPC1 promoter luciferase reporter, 24 h. Potency, µM (top dose mostly 9.22 µM), inactives show at the top dose activation, actives largely listed as activators; note: % of control where 0% means no effect; nearly all actives have a fitted effect of over 60% in size
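Cells: Huh7 expressing luciferase under the NPC1 promoter, 1500/well. Seeded 2 h, compound added, incubated 24 h at 37 °C. Luciferase reagent, 10 min ambient, then luminescence.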
ELG1 genotox: genotoxicity induction in ELG1-luciferase HEK293T cells. HEK293T ELG1-luciferase reporter, luminescence, 16 h. AID 504466. Potency, µM (series often up to 46 µM), for inactives: top-dose activity change, positive = activation, actives largely listed as activators. actives 1.3% (n = 330,000); note: % of control where 0% means no effect; nearly all actives have a fitted effect of over 60% in size
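HEK293T cells expressing luciferase-tagged ELG1 were treated with compound or DMSO for 16 hr at 37°C. Luciferase activity was then read after 30 min with ONE-Glo at room temperature; rising signal flags genetic stress.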
FLuc counter: counter-screen for miR-21 project: firefly luciferase inhibitors or activators | P08659 | purified FLuc, Km substrates, luminescence inhibition | Potency, µM (highest dose often 57.5 µM), inactives show at the highest dose activity change, negative = inhibition, hits mostly inhibitors | actives 6.9% (n = 360,000) | AID 588342;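 note: plate controls were vehicle for no effect and reference inhibitor for full effect; nearly all actives have a fitted effect of over 55% in size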
Target sequence (P08659 whole entry, looked up): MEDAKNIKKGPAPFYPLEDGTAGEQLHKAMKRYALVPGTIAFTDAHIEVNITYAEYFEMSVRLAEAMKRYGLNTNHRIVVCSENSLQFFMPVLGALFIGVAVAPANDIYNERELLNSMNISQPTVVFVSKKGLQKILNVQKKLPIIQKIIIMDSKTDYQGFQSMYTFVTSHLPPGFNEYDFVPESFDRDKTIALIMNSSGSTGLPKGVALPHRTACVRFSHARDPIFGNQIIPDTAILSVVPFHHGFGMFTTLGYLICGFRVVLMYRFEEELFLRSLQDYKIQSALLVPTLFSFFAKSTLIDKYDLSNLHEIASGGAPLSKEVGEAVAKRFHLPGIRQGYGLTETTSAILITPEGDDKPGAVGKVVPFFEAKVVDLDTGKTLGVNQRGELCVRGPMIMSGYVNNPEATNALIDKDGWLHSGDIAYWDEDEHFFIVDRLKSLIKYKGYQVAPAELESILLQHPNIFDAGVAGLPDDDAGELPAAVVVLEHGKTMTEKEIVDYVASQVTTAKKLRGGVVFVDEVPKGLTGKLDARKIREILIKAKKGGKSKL
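Purified P. pyralis luciferase, 10 nM final, with Km-level 10 uM D-luciferin and 10 uM ATP in 50 mM Tris acetate pH 7.5, 10 mM Mg acetate, 0.01% Tween-20, 0.05% BSA; 6-point qHTS titration about 60 µM downward; luminescence read.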
* marks the source's active call; other numbers are inactive results; ? = inconclusive; nt = no result shown; [ ] = remark or other dose. Calls come from the whole dose curve; as a rule, active = well fitted curve in the direction sought with a large enough effect; inconclusive = small, poorly fitted or top-dose-only effect, or another doubt; inactive = no such curve, though single readings can be large; an effect the other way counts as inactive or inconclusive. Potency is the fitted concentration of half-maximal effect.

SMILES | Rab9 promoter act | KinaseGlo FLuc | SMN2 splice up | NPC1 prom act | ELG1 genotox | FLuc counter
C[C@@](O)(/C=C/[C@H]1CC=CC(=O)O1)[C@@H](C[C@@H](O)\C=C/C=C\C=C\CO)OP(=O)(O)O | nt | 2%[39.9 µM] | nt | nt | nt | nt
O=C(c1cc(-c2cccc(Br)c2)nc2ccccc12)N1CCCC1 | 1% | nt | nt | 2% | -12% | 15µM*
Cc1ccc(C(=O)O)cc1-c1ccc(/C=C2\SC(=O)N(CC(=O)Nc3ccccc3)C2=O)o1 | -1% | 2% | -3% | 0% | -2% | ?
O=C1NCCN/C1=C\C(=O)c1ccccc1 | ? | 0% | 7% | 15% | ? | -18%
O=C(COC(=O)c1ccccc1-n1cnnn1)c1ccccc1 | 9% | nt | nt | 8% | 11% | 19µM*
CCCCNCC | nt | nt | 11% | nt | nt | nt
O=C(N/N=C/c1cccnc1)c1cc(-c2ccccc2)nc2ccccc12 | -2% | nt | nt | 0% | -3% | 11µM*
CCOC(=O)CCc1c(C)nc2cc(-c3cc(OC)cc(OC)c3)[nH]n2c1=O | nt | nt | -8% | nt | nt | 1%
CCCOc1ccc(CSc2nc3ccccc3[nH]2)cc1 | ? | -23% | 20% | 25% | ? | 2.1µM*
O=C(Nc1ccccc1)c1ccc(C(=O)Nc2ccccc2)nc1 | 2µM* | 2% | 7% | ? | ? | -12%
CC1Cc2cc(/C=C3/SC(N4CCC(C(N)=O)CC4)=NC3=O)ccc2O1 (stereo not given) | -1% | nt | nt | -6% | 5% | ?
COc1ccccc1C(=O)Nc1cccc2cccnc12 | ? | nt | nt | 24% | 8% | 17µM*
O=C(NC1CCCc2ccccc21)c1ccc2c(c1)sc1nc(-c3ccccc3)cn12 (stereo not given) | nt | nt | nt | nt | nt | -2%
c1csc(C2=NNC(=NC3CCCCC3)SC2)c1 | 1µM* | -11% | 13µM* | 1.3µM* | ? | 4.8µM*
O=C(CSc1nnc(-c2ccc(O)cc2)o1)Nc1ccc2c(c1)OCCO2 | 4µM* | -1% | 16µM* | 3.2µM* | 15% | ?
N=c1oc2ccccc2cc1-c1nc(-c2ccccc2)cs1 | 12% | -1% | 2% | 2% | 8% | 4.8µM*
O=C(Nc1ccccn1)c1ccc(S(=O)(=O)N2CCCC2)cc1 | 20% | nt | nt | 15% | 13% | ?
CC(=O)c1ccc(NC(=O)CSc2nc(=O)n(Cc3ccncc3)c3c2CCC3)cc1 | nt | nt | nt | nt | nt | -1%
O=C(Nc1ccc2c(c1)OCCO2)C1CC(c2ccccc2Cl)=NO1 (stereo not given) | 4µM* | nt | nt | 4µM* | 6% | 19µM*
CN(C)S(=O)(=O)c1cccc(NC(=S)NC23CC4CC(CC(C4)C2)C3)c1 | -1% | nt | nt | -1% | -17% | 2%
COc1ccc(C(=O)OCCc2ccc(O)cc2)cc1 | ? | 3% | ? | ? | 13µM* | 6.7µM*
Clc1ccc(SCc2cc(-c3ccccc3)on2)cc1 | 4% | 3% | 6% | 2% | ? | -4%
CCc1ccccc1NC(=O)Cn1nnc(-c2nc(-c3ccncc3)no2)c1N | nt | nt | nt | nt | nt | -1%
CC1(C)CC(=O)c2cc(C(=O)Nc3ccc(Br)cc3)c(=O)[nH]c2C1 | nt | nt | 2% | nt | nt | -6%
Cc1ccc(C(=O)/C=C/c2ccc(Br)cc2)o1 | -2% | -6% | -5% | -4% | 10% | 2.4µM*
COc1ccsc1C(=O)NCCN1CCOCC1 | 2% | nt | nt | 1% | -4% | 6%
